Hits are enriched below; roughly 21% of the tested compounds scored in any of these assays.
Shiga toxin inh – blocks Shiga toxin action in Vero cells. Vero cells, Shiga toxin protein synthesis inhibition reporter. inhibition, % at 38.7 µM. 9.2% of 290,000 active; in the data active means inhibition mostly above about 28%, no sharp cut-off; inactive means mostly below about 43%
SARS PLP yeast – blocks SARS-CoV papain-like protease in a yeast assay; 0.19% of 330,000 active; Potency, µM (titrated, usually from 32.9 µM), hits mostly activators; S. cerevisiae expressing SARS-CoV PLpro, growth rescue; calls by dose curve; further: nearly all actives have a fitted effect of over 55% in size
NS1 function inh – inhibitors of influenza NS1 protein function. 0.4% of 270,000 active. AID 2326. Potency, µM (series often up to 46.1 µM); calls by dose curve; further: actives are rising curves; nearly all actives have a fitted effect of over 50% in size
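Read-out: OD600 growth recovery of NS1-expressing budding yeast. Cells grown overnight at 30C in -URA glucose medium, washed, resuspended and diluted 1:100 in 2% galactose assay medium, pH 6.0. Same strain lacking NS1 served as positive control.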
Pf growth 96h – P. falciparum growth inhibition at 96 hour, primary screen for plastid delayed-death inhibitors; P. falciparum luciferase reporter growth, 96 h; AID 504834; Potency, µM (series often up to 28.7 µM), usual class: inhibitors; 6.9% of 320,000 active
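Compounds incubated with erythrocytes infected by luciferase-expressing P. falciparum (2% hematocrit, 0.05% parasitemia final) for 96 hours, 37 C in 5% CO2. Growth inhibition scored as decreased luciferase luminescence.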
CHX counter – affects cycloheximide protein synthesis inhibition readout, counter-screen; cell reporter, cycloheximide protein synthesis inhibition counterscreen; 12% of 300,000 active; max response, %; in the data active means max response mostly above about 13%, no sharp cut-off; inactive means mostly below about 14%; further: read at 38.3 µM for the half of the compounds with a filed dose
Pf growth 48h – P. falciparum growth inhibition at 48 hours (one generation); P. falciparum luciferase growth in erythrocytes, 48 h; Potency, µM (top dose mostly 28.7 µM), usual class: inhibitors; 5.9% of 310,000 active; AID 504832
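Erythrocytes infected with P. falciparum carrying an integrated firefly luciferase reporter (2% hematocrit, 0.1% parasitemia final) were exposed to compounds in RPMI 1640 with 0.5% Albumax at 37 C, 5% CO2. Growth inhibition was scored as reduced luminescence.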
Large screens that a line does not name were inactive. Unless noted, the call rests on the fitted dose curve; in most records, active means well fitted inhibition curve with a large enough effect; inconclusive means small, poorly fitted or top-dose-only effect, or another doubt; inactive means no such curve, though single readings can be large or run the other way.

COC(=O)c1ccc(-c2nc3ccc(C)cc3o2)cc1	Shiga toxin inh 154, Pf growth 96h inconclusive, CHX counter 76 (no result: Pf growth 48h)
O=C(COC(=O)C1COc2ccccc2O1)Nc1ccc(Cl)cc1 (stereo not drawn)	none (no result: Shiga toxin inh, NS1 function inh, CHX counter)
O=C(COC(=O)C1C2CC3OC(=O)C1C3C2)Nc1ccc(F)cc1 (stereo not drawn)	none
Cc1nc(-c2ccccc2Cl)sc1C(=O)/C=C/N(C)C	CHX counter 24.3
CCOc1ccc(-c2ncncc2-c2ccc(OC)cc2)c(O)c1	Pf growth 96h inconclusive, Pf growth 48h 7.4µM
COc1ccccc1C1NC(=O)CCC1[N+](=O)[O-] (stereo not drawn)	none
COc1ccccc1N(C)S(=O)(=O)c1ccc(C(=O)NCc2ccc3c(c2)OCO3)cc1	Pf growth 96h inconclusive, Pf growth 48h 9.28µM (no result: NS1 function inh)
O=C(/C=C/c1cccnc1)/C=C/c1cccnc1	Pf growth 96h inconclusive, Pf growth 48h inconclusive
CN1CCN(C(=O)CCN2C(=O)/C(=C\c3ccccc3F)SC2=S)CC1	Pf growth 96h 12µM, Pf growth 48h inconclusive
COC(=O)c1ccccc1NC(=O)c1cc(C2CC2)on1	none
Cn1c(=O)cc(OCCCC(=O)NCc2ccco2)c2ccccc21	Pf growth 96h 11.7µM
Cc1cccc(CCNC(=O)CC2C(=O)NCCN2Cc2ccccc2C)n1 (stereo not drawn)	Pf growth 96h 12µM
CCN(CC)S(=O)(=O)c1cc(OC)ccc1N=Nc1ccc(O)c2ncccc12	Pf growth 48h inconclusive
COc1ccc(OCc2ccc(C(=O)N3CCOCC3)cc2)cc1	Shiga toxin inh 56, CHX counter 28
N#Cc1cc(C(=O)c2cc(Br)ccc2O)cn(C2CC2)c1=O	NS1 function inh inconclusive, Pf growth 96h inconclusive, Pf growth 48h inconclusive
CCOC(=O)c1cnc2c(c(C)nn2C)c1Oc1ccc(Cl)cc1	Pf growth 96h 1.5µM, Pf growth 48h inconclusive
O=C(O)/C(=C\c1ccc(-c2ccccc2[N+](=O)[O-])o1)c1ccccc1	Shiga toxin inh 28
Cc1ccc(-c2nnc(CCC(=O)NCC3C4CC5CC(C4)CC3C5)o2)s1 (stereo not drawn)	Shiga toxin inh 103, CHX counter 52, Pf growth 48h inconclusive
CCC1CCCCC1	none (no result: SARS PLP yeast, NS1 function inh, Pf growth 96h, Pf growth 48h)
Cc1c(C(=O)Nc2nc3ccccc3[nH]2)cccc1[N+](=O)[O-]	CHX counter 15
S=C(NCCCN1CCOCC1)Nc1ccc(-c2nc3ccccc3[nH]2)cc1	Pf growth 96h inconclusive, Pf growth 48h inconclusive (no result: NS1 function inh)
CCOC(=O)c1cnc2c(-c3ccc(Cl)cc3)c(C)nn2c1N	Pf growth 96h 9.3µM
CN(C)c1ccc(/C=N\NC(=O)c2cccc3cc[nH]c23)cc1	Shiga toxin inh 55.9, Pf growth 96h inconclusive, CHX counter 32.4
Cc1nc2cc(NC(=O)NCc3ccco3)ccc2o1	Shiga toxin inh 49, CHX counter 17 (no result: Pf growth 96h)
Cc1oc(-c2cccc(C(F)(F)F)c2)nc1CN1CCC[C@H]1CO	none
COC(=O)C1=C(C)N(Cc2ccccc2)C(=NCC(C)C)N[C@H]1c1cccc(F)c1	Pf growth 96h inconclusive, Pf growth 48h 13µM
CC(C)CC(=O)N1CCC(N(CCc2ccccc2)Cc2ccccc2)CC1	Pf growth 48h inconclusive
Cc1nn(Cc2ccccc2)c(C)c1C(=O)OCC(=O)c1cc(C)n(C2CC2)c1C	Pf growth 48h 15µM (no result: Pf growth 96h)
CCOC(=O)c1c(-c2ccccc2)oc2ccc(OCC(O)CNCCN(C)C)cc12 (stereo not drawn)	Pf growth 96h inconclusive, Pf growth 48h 2.08µM
CCOC(=O)C1(Cc2ccccc2)CCN(Cc2cccc(OC)c2O)CC1	Pf growth 96h 10.4µM, Pf growth 48h inconclusive
N#CCSc1nc2ccccc2c(=O)n1CCCC(=O)NCc1ccco1	none (no result: NS1 function inh)
Cc1ccccc1C(=O)c1cccn1CC(=O)NCCCN1CCCCC1	none
COC(=O)c1ccc(OCCOc2ccc(C(=O)OC)cc2)cc1	none (no result: Pf growth 48h)

Screening data (PubChem BioAssay)
